Experimental findings from PubChem BioAssay (NCI) are described below.

Each structure is given as a SMILES string. The panel holds about 83,000 compounds, 20% with a hit somewhere; the sample as a whole holds those more often.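 Each cell line was grown in a 96-well plate and treated with one concentration of compound for 48 hours. Values below 10 were considered active.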 Calls of active or inactive are those of the source.

The assay deals with NCI/ADR-RES ovarian. As to the kind of experiment: NCI-60 one-dose screen, 48 h (100 = growth as untreated, 0 = no growth, -100 = all killed). To be noted: 10 µM unless noted. On the procedure: Growth inhibition of the NCI/ADR-RES human […] tumor cell line is measured as a screen for anti-cancer activity. Cells are grown in 96 well plates and exposed to the test compound for 48 hours. Compounds are tested at a single concentration, which is 10^-5 M for most compounds. The reported endpoint is percent growth (GI% or GIPRCNT), where numbers from 0 - 100% represent growth inhibition, and numbers from -100% - 0 represent cell death. For example, a value of 40 represents 60% growth inhibition. A value of 0 means no net growth occurred over the course of the experiment. A value of -40 indicates 40% of cells at the beginning of the experiment died by the end of the experiment. A value of -100 means all cells are dead at the end of the experiment.
NCI-60 Human Tumor Cell Lines Screen was performed using the standard one-dose NCI protocol, which is described in more detail at https://dtp.cancer.gov/discovery_development/nci-60/default.htm.
Compounds with GIPRCNT values below 10 were considered active. Activity score was based on GIPRCNT using the following formula: […]
Score is 0 for GIPRCNT values of 100 or above, 50 for GIPRCNT values of 0, and 100 for GIPRCNT values of -100.
On to `Nc1ccc(CCCCc2ccccc2)c(Cl)c1`, for which the growth is 104% (inactive).

Consider `CN(CCC(=O)/C(=C\c1ccccc1)c1ccc(Cl)cc1)Cc1ccccc1`, for which the growth is 24% (inactive).

Turning to `Cn1ncc2c(Nc3ccc(Br)cc3)nc(Nc3ccc(Br)cc3)nc21`, the growth is 21.5% (inactive).

Take `O=C1c2ccccc2C2(c3ccc(O)cc3)c3ccccc3Oc3cccc1c32` (stereo not given): the growth was 11.1% (inactive).

As to `CCOC(=O)C(=CNc1ccccc1[N+](=O)[O-])C(=O)OCC`, the growth was 101% (inactive).

Take `COc1cc(-c2ccc(-c3ccc(C(=N)N)nc3)s2)cc(OC)c1OC`: the growth was 78.6% (inactive).

With `O=C(NCOC(O)C(Cl)(Cl)Cl)NCOC(O)C(Cl)(Cl)Cl` (stereo not given), the growth is 103% (inactive).

For the molecule `CN(C)CN1CCN(c2ccc3nc(-c4ccc5nc(-c6ccc(C(F)(F)F)cc6)[nH]c5c4)[nH]c3c2)CC1`, the growth is 97.9% (inactive).

For the molecule `N#C/C(=C\c1ccc(Br)cc1)n1nnc2cc(Cl)c(Cl)cc21`, the growth was 7.03% (active).

For the molecule `COc1ccc(/C=C(\C#N)n2nnc3cc(F)c(F)cc32)c(OC)c1OC`, the growth is 72.7% (inactive).

Turning to `COc1cccc(-c2nc3sccn3c2-c2ccnc(NCCNS(=O)(=O)c3c(Cl)cccc3Cl)c2)c1`, the growth was 36.6% (inactive).

`N#Cc1cnn2c(-c3ccc(Cl)cc3)nc(NCCc3ccccc3)nc12`: the growth is 90.1% (inactive).

For the molecule `Cc1c(C(=O)O)nnn1-c1nccs1`, the growth is 103% (inactive).

As to `CN(CCCCCCCCNc1ccnc2ccccc12)Cc1ccc(-c2ccc(-c3ccc(C#N)cc3)s2)cc1`, the growth is -68.3% (active).

Regarding `CC(=O)NCC(=O)Nc1ccc(-c2nnc3ccccn23)nc1.CC(=O)NCC(=O)Nc1ccc(-c2nnc3ccccn23)nc1.[Pt+2]`, the growth was 106% (inactive).

With `CN(C)c1ccc(/C=C/c2c(F)cccc2F)cc1`, the growth was 92.6% (inactive).

Consider `CCOc1cc(C2C(Cl)C(=O)N2n2cnnc2)ccc1O` (stereo not given), for which the growth is 100% (inactive).

As to `CC(=O)c1cc2c(o1)C(=O)c1ccccc1C2=O`, the growth was -13.2% (active).

As for `O=[N+]([O-])c1ccc(-c2cc3c(Nc4ccc(Sc5nc6ccccc6s5)c(Cl)c4)ncnc3s2)cc1`, the growth is 60.3% (inactive).

As to `OC(CBr)c1ccnc2ccccc12` (stereo not given), the growth is 101% (inactive).

Turning to `CC1=CC(=O)C(C(C)C)=CC1=Nc1cc(Br)c(O)c(Br)c1`, the growth was -22.9% (active).

Turning to `CCNCCNc1cc(-c2ccc(C(F)(F)F)cc2)c(C#N)c2nc3cc(Cl)c(Cl)cc3n12`, the growth was -79.2% (active).

With `CCOc1ccc(-c2nc3ccc(-c4nc5ccc(N6CCN(C)CC6)cc5[nH]4)cc3[nH]2)cc1OCC`, the growth is 104% (inactive).

`CO/C(=C1/NC(=O)C(Cc2ccc(O)c(Br)c2)N(C)C(=O)C(C)NC(=O)CCC/C=C(\C)CCC(C)OC1=O)c1ccccc1` (stereo not given): the growth was -0.469% (active).

On to `Cc1ccc(O)c(C(=O)c2ccccc2Cl)c1`, for which the growth was 89% (inactive).

With `CC(C)c1ccc(NC(=O)Cc2ccc(Nc3ncnc4cc(-c5cnn(CCN(C)C)c5)ccc34)cc2)cc1`, the growth is 52.4% [30 µM] (inactive).

As for `CCCCN(CCCC)CCCn1c(=O)c2sc3ncccc3c2n2nnc(-c3ccccc3)c12`, the growth is 108% (inactive).

For the molecule `Fc1ccc(Nc2ccc3cc(OCCCN4CCOCC4)ccc3n2)cc1F`, the growth was 59.8% (inactive).

As for `Cc1nc(C)c(-c2nn3c(-c4cccc(F)c4)nnc3s2)s1`, the growth is 91.3% (inactive).

For the molecule `Cc1csc(NC(=O)c2sc3nc(-c4cccs4)ccc3c2N)n1`, the growth is 94.1% (inactive).

On to `O=C(O)CC1Sc2ccccc2NC1=O` (stereo not given), for which the growth is 88.2% (inactive).

For the molecule `CCC(=O)OC1=C(C)SC2=NC(c3ccc(Cl)c(Cl)c3)=CC(c3cc(OC)c(OC)c(OC)c3)N21` (stereo not given), the growth was 105% (inactive).

For `C/C(Cc1ccc(Cl)cc1)=C(/c1ccc(Cl)cc1)c1ccc(OCCN(C)C)cc1`, the growth is 77.5% (inactive).

On to `COc1cc2c(c(OC)c1OC)C(=O)/C(=C/c1cc(C)c(O)c(C)c1)S2`, for which the growth is 14.1% (inactive).

As for `Nc1c(-c2nc3ccc(Br)cc3c(=O)[nH]2)nnn1-c1ccccc1`, the growth is 80.9% (inactive).

For `O=C(NCc1cccnc1)c1cc(-c2csc3c(=O)cc(N4CCOCC4)oc23)cc2c1OCCO2`, the growth is 89.3% (inactive).

Regarding `CC(C)CCC[C@@H](C)[C@H]1CCC2C3=CCC4C(=O)C=CC(=O)C4C3CC[C@@]21C` (stereo not given in full), the growth was 7.87% (active).

Regarding `O=[N+]([O-])c1ccc(-c2cc3c(Nc4ccc(OCc5cccc(Cl)c5)c(Cl)c4)ncnc3s2)cc1`, the growth was 68.1% (inactive).

On to `CC(C)(C)c1ccc(C(=O)Nc2sc3c(c2C(N)=O)CCC(=O)C3)cc1`, for which the growth was -0.603% (active).

`O=c1[nH]nc(-c2ccc(Cl)cc2)cc1Cc1ccccc1`: the growth is 98.4% (inactive).
